Screen size: about 310,000 compounds; about 14,000 (4.5%) showed an effect of 50% or more. Effects have a minus sign here. The sample as a whole holds a higher share of strong results than the screen did.
Molecular target: human ether-à-go-go-related gene (hERG) potassium channel (human, UniProt Q12809)
Experiment: primary screen, population patch clamp on CHO cells stably expressing hERG; higher = less effect of the substance
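Note: peak tail current of the secondary pulse compared with the same well before compound.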

human ether-à-go-go-related gene (hERG) potassium channel, sequence (Q12809 whole entry, looked up): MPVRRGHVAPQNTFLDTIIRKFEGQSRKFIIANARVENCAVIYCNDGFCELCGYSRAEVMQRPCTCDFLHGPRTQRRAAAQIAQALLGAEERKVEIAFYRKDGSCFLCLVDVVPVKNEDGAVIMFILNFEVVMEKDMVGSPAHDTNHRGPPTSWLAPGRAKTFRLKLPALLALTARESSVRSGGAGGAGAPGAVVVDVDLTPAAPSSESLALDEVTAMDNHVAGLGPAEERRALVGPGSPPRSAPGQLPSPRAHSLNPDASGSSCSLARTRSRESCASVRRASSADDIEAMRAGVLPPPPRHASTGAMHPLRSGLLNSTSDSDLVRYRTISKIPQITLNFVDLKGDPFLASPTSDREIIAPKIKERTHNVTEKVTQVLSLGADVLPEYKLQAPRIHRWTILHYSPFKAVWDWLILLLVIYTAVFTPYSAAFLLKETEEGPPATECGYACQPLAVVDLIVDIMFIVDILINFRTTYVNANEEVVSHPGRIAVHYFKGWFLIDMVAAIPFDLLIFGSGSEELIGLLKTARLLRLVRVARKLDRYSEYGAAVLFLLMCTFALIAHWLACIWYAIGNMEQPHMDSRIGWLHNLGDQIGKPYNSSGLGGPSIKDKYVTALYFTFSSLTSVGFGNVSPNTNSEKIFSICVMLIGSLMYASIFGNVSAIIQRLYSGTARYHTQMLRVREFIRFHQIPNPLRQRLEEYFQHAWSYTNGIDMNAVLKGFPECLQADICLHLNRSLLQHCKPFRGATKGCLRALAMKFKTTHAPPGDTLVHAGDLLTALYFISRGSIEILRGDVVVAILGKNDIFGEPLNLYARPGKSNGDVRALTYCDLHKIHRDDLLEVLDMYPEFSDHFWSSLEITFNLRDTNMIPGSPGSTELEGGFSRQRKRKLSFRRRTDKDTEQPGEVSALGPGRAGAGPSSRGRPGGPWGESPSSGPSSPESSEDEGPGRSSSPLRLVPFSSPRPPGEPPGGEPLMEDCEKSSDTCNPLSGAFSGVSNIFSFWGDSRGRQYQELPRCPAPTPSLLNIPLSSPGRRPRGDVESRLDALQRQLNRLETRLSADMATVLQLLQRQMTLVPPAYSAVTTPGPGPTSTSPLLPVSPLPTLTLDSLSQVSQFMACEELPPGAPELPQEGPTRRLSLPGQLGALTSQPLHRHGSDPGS

| Structure (SMILES) | hERG current change (%, negative = inhibition) at 10uM |
| --- | --- |
| CC1(C)NC(=O)N(CC(O)CN(c2ccccc2)S(=O)(=O)c2ccccc2[N+](=O)[O-])C1=O (stereo not drawn) | 13.7% |
| CCOc1ccc(N2C(=O)CC(NCC3CCCO3)C2=O)cc1 (stereo not drawn) | 2.22% |
| CN(CCc1ccccn1)C(=O)CCC1CCCN(C(=O)c2ccccn2)C1 (stereo not drawn) | 21.8% |
| CC(C)C(=O)Nc1nnc(Cc2c[nH]c3ccccc23)s1 | 28% |
| COc1ccc(NC(=O)CSc2nnc3n2CCCCC3)cc1 | 8.17% |
| COc1ccc(CC(=O)Nc2c3c(nn2-c2cccc(Cl)c2)CS(=O)C3)cc1 (stereo not drawn) | -37.1% |
| CCOCCCNC(=S)N1C2CCC1CC(NC(=O)NC1CCCCC1)C2 (stereo not drawn) | 1.88% |
| CC1=C(C(=O)N2CCOCC2)C(c2c(C)cc(C)cc2C)NC(=S)N1 (stereo not drawn) | 10.5% |
| CC1CCC(N2CCN(C(=O)c3ccccc3F)CC2)CC1.O=C(O)C(=O)O (stereo not drawn) | -2.63% |
| CCOC(=O)Nc1cccc(NC(=O)c2ccccc2F)c1 | 7.84% |
| Clc1cc(Br)ccc1OCCN1CCOCC1.O=C(O)C(=O)O | -2.95% |
| CCCCn1c(-c2cccc(Br)c2)nc2cc3[nH]c(=O)c(C(C)C)nc3cc21 | 4.08% |
| COC(=O)Nc1ccc(S(=O)(=O)N2CCC(C(=O)N(C)C3CCCCC3)CC2)cc1 | 9.22% |
| COc1ccc(-c2sc(NC(=O)c3ccc(C)cc3)nc2-c2ccc([N+](=O)[O-])cc2)cc1 | 9.66% |
| COc1ccc2oc(C(=O)NCc3ccccc3CN3CCCC3)c(C)c2c1 | -66.1% |
| Cl.c1ccc(CNc2ncnc3ccccc23)cc1 | 4.3% |
| CC(C)n1cc(CN2CCCC(CO)(Cc3cccc(Cl)c3)C2)cn1 (stereo not drawn) | -24% |
| Nc1nc(N)nc(-c2cc(O)ccc2O)n1 | 10.3% |
| CCCCCCCN1C2=NCCN2c2ccccc21.Cl | -79.6% |
| Cc1cc(C)cc(Oc2ccc(N)cc2)c1 | -15.1% |
| COC(=O)C1=C(C(=O)OC)[C@@H]2N(Cc3ccccc3)c3ccccc3[C@@]23C[C@@H](C(=O)OC)N(C(=O)NC(C)(C)C)C3=N1 | -11.7% |

| Structure (SMILES) | hERG current change (%, negative = inhibition) at 10uM |
| --- | --- |
| Cc1cc(C)c2nc(N(CCCN(C)C)C(=O)c3ccc4c(c3)CCCC4)sc2c1.Cl | -3.72% |
| CCN(CC)C(=O)Cn1cc(C(=O)C(=O)N2CCN(c3ccc([N+](=O)[O-])cc3)CC2)c2ccccc21 | -65.8% |
| C=CCn1c(SCC(=O)N2CCCCCC2)nc2ccccc2c1=O | -59.2% |
| CCN(CC(=O)NC1CCS(=O)(=O)C1)S(=O)(=O)c1ccccc1 (stereo not drawn) | 7.7% |
| CC1=C(C(=O)OCC2CCCO2)C(c2ccccc2OC(C)C)C2=C(CC(c3ccco3)CC2=O)N1 (stereo not drawn) | -57.8% |
| Cc1ccc(C(=O)NNC(=O)C(C)Oc2ccc3ccccc3c2)o1 (stereo not drawn) | -13.2% |
| C=CCn1cccc(C(=O)Nc2ccc(F)cc2)c1=O | -24.8% |
| Br.CCCn1c(=N)n(CC(=O)c2ccc([N+](=O)[O-])cc2)c2ccccc21 | -78.5% |
| Cc1onc(-c2ccccc2)c1-c1csc(N/N=C/c2ccccc2)n1 | 8.79% |
| COCC(=O)Nc1nc2n(n1)C(c1ccccc1Cl)CC(c1ccc(OC)cc1)N2 (stereo not drawn) | -18.6% |
| O=S(=O)(c1ccccc1C(F)(F)F)N1CCC(n2cnc3ccccc32)CC1 | -60.5% |
| N=c1c2c(ncn1CCCO)Oc1cc(O)ccc1C2c1ccccc1 (stereo not drawn) | -33.7% |
| COc1ccc(CN(C)CC(=O)Nc2cccc3ccccc23)cc1F | -13.4% |
| Cn1ncc([N+](=O)[O-])c1C(=O)Nc1ccn(Cc2ccccc2F)n1 | -9.33% |
| CCOc1ccc([N+](=O)[O-])cc1CNCCc1ccccc1.Cl | -45.5% |
| Oc1c(C(Nc2cccc(C(F)(F)F)c2)c2ccncc2)ccc2cccnc12 (stereo not drawn) | 12.3% |
| O=c1oc2ccccc2c(O)c1C=Nc1cccnc1 | 12.2% |
| Cc1noc(C)c1C(=O)OC(C)C(=O)N1CCc2ccccc21 (stereo not drawn) | 4.27% |
| COc1ccc(/C=N/NC(=O)c2ccccc2OC)cc1COc1ccccc1[N+](=O)[O-] | 8.94% |
| CC12CCC(C(N)=O)(c3nc4ccccc4nc31)C2(C)C (stereo not drawn) | -4.08% |
| CC(C)(C)OC(=O)NNc1c2ccccc2nc2ccccc12 | -27.7% |

Reference: article PMC4336329 (PLoS ONE, 2015)
